Assay results reported in PubChem BioAssay (NCATS).
Results filed as inconclusive are left out. A call without a number means that no potency is given here. Unmarked numbers belong to inactive results. Calls of active or inactive are those of the source. Calls follow the shape of the dose curve; as a rule, active = well fitted cell-killing curve with a large enough effect; inconclusive = small, poorly fitted or top-dose-only effect, or effect the other way; inactive = no such curve, though single readings can be large or run the other way.

How the values were obtained:
[1] = Viability qHTS for spleen associated tyrosine kinase inhibitor (SYKi) naive MV4-11 cells (AID 1963823); also: nearly all actives have a fitted effect of over 40% in size
Summary of the method: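 Compounds were dispensed acoustically onto plates, MV4-11 cells (SYKi-naive) added at 500 per well, and plates incubated 72 hr at 37 C. CellTiter-Glo was added and luminescence measured after 10 min.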

[2] = Viability qHTS for spleen associated tyrosine kinase inhibitor (SYKi) drug resistant MV4-11 cells (AID 1963824); also: nearly all actives have a fitted effect of over 35% in size
Summary of the method: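 CellTiter-Glo luminescence, read 10 min after reagent addition, reports viability after a 72 hr compound exposure. Cells are an MV4-11 line made resistant to SYK inhibition, seeded at 500 per well onto compound-containing plates.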
Potency is read from the fitted curve at half-maximal effect.

Compound	Potency [1]	Potency [2]
COc1cc(N2CCOCC2)ccc1Nc1ncc(F)c(Nc2ccccc2NS(C)(=O)=O)n1	1.64 µM (active)	2.59 µM (active)
C=CC(=O)Nc1cc(-n2c(=O)ccc3cnc4ccc(-c5ccc(NS(C)(=O)=O)cc5)cc4c32)ccc1C	1.16 µM (active)	1.3 µM (active)
COC(=N)c1nc2ccc3ncnc(Nc4ccc(F)cc4Br)c3c2s1	1.46 µM (active)	0.82 µM (active)
CCN(CC)CCN(Cc1ccc(-c2ccc(C(F)(F)F)cc2)cc1)C(=O)Cn1c(SCc2ccc(F)cc2)nc(=O)c2c1CCC2	2.91 µM (active)	3.26 µM (active)
Cc1ccc(C(=O)/C=C/c2ccccc2)s1	8.2 µM (active)	7.31 µM (active)
CC(C)(O)CC(CO)NC(=O)CC(O)CC(=O)Cc1ccccc1 (stereo not drawn)	inactive	inactive
CC1=CC(=O)CC2C1(O)CCC(C)C21CC(c2ccoc2)OC1=O (stereo not drawn)	inactive	inactive
C/C(=C\CO)CC/C=C(\C)C(=O)O[C@H]1[C@H](OC2OC=C(C(=O)O)C3CCC(C)(O)C23)O[C@H](CO)[C@@H](O)[C@@H]1O (stereo partly drawn)	inactive	inactive
C/C=C/C=C/C=C/C(=O)N(C)C(C(=O)NC(C)C(=O)N1CCCC1C(N)=O)C(C)C (stereo not drawn)	inactive	inactive
O=C1Nc2ccc(O)cc2O[C@H]1O[C@@H]1O[C@H](CO)[C@@H](O)[C@H](O)[C@H]1O	inactive	inactive
O=C(NCc1cccc(O)c1)c1cc2cc(F)ccc2[nH]1	16.4 µM (active)	13 µM (active)
C=C1CCC(OC(C)=O)C2(C)CC3(O)OC(=O)C(C)=C3CC12 (stereo not drawn)	inactive	inactive
CS(=O)(=O)N(CC(=O)NCC1CC1)c1cc(C(F)(F)F)ccc1Cl	inactive	inactive
CC(C)[C@H]1C(=O)N[C@@H](CCCN=C(N)N)C(=O)NCC(=O)N[C@@H](CC(=O)O)C(=O)N[C@H](Cc2ccccc2)C(=O)N1C	inactive	inactive
COc1c2c(c(C)c3c1C(=O)OC3)O[C@@]1(C)CC(O)C(C(C)(C)O)[C@](C)(CCC(=O)O)[C@H]1C2 (stereo partly drawn)	7.96 µM (active)	7.09 µM (active)
CC1COC(Nc2ccc3ncnc(Nc4ccc(OCc5nccs5)c(Cl)c4)c3c2)=N1 (stereo not drawn)	9.2 µM (active)	9.2 µM (active)
CN[C@H]1CCN(C(=O)c2ccc(Nc3ncc(F)c(-c4cnc(C)n4C(C)C)n3)cc2)C1	0.058 µM (active)	0.0517 µM (active)
COc1ccc(CC2C(=O)NC(C)C(=O)N(C)C3Cc4ccc(cc4)Oc4cc(ccc4OC4OC(CO)C(O)C(O)C4O)CC(C(=O)NC(C)C(=O)NC(C)C(=O)N2C)N(C)C3=O)cc1 (stereo not drawn)	0.0155 µM (active)	0.0098 µM (active)
CC(C)=CCC/C(C)=C/Cc1ccc(O)c(C2OC(=O)c3cc(C(=O)O)cc(O)c32)c1O (stereo not drawn)	inactive	inactive
O=C(O)c1ccc(OC2OC(CO)C(O)C(O)C2O)cc1 (stereo not drawn)	inactive	inactive
COc1cc(CCc2ccc(OCC=C(C)C)cc2)cc(OC)c1OC	14.3 µM (active)	5.7 µM (active)
Cc1onc(C(=O)N2CCN(C(c3ccc(Cl)cc3)c3ccc(Cl)cc3)CC2)c1[N+](=O)[O-]	4.11 µM (active)	4.61 µM (active)
CC1=CC(=O)CC(C)(C)[C@H]1/C=C/C(CO)O[C@@H]1O[C@H](CO)[C@@H](O)[C@H](O)[C@H]1O (stereo partly drawn)	inactive	inactive
CC1(C)SC2C(NC(=O)[C@H](NC(=O)N3CCNC3=O)c3ccccc3)C(=O)N2C1C(=O)O (stereo partly drawn)	inactive	inactive
C/C=C/C=C/C(O)=C1\C(O)=C(C)C(=O)[C@@]2(C)OC(=O)[C@@](C)(NC(=O)/C=C/C(=O)O)[C@@H]12	inactive	inactive
CC1C(=O)OCC2=CC[N+]3([O-])CCC(OC(=O)C(C)(O)C1(C)O)C23 (stereo not drawn)	inactive	inactive
COc1cccc(CN(C(=O)CC(C)(C)C)[C@H]2C[C@H](C(=O)N3CCNCC3)N(Cc3ccc4c(c3)OCO4)C2)c1	18.4 µM (active)	16.4 µM (active)
C[C@H]1/C=C/C=C/C=C/C=C/C=C/[C@@H](O)[C@H](C(=O)O)[C@H](O)C[C@H](O)CCC[C@H](O)C[C@H](O)C[C@H](O)[C@@H](C)C(=O)O[C@@H]1C	inactive	inactive
Cn1sc(=O)n(Cc2ccccc2)c1=O	2.59 µM (active)	2.91 µM (active)
